Compounds without any hit were thinned out: in the full panel of roughly 83,000, 20% have a hit.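 A percent growth of 40 corresponds to 60% growth inhibition; 0 means no net growth; -100 means all cells died. Active threshold: below 10.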 Values without a mark were called inactive. Active and inactive are the calls of the source.
The compounds below were run on HL-60(TB) leukemia (assay: NCI-60 one-dose screen, 48 h (100 = growth as untreated, 0 = no growth, -100 = all killed)). Conditions: 10 µM unless noted.

SMILES | growth
NC1(C(=O)O)CSSC1 | 4.59% (active)
COc1cc2c(Oc3ccc(NC(=O)C4(C(=O)Nc5ccc(F)cc5)CC4)cc3F)ccnc2cc1OCCCN1CCOCC1 | -21.4% (active)
COc1ccc2occ(C3=C(c4c[nH]c5ccccc45)C(=O)NC3=O)c2c1 | 20.8%
COc1ccc(-c2nnc(SCC(=O)c3ccccc3)o2)cc1 | 80.5%
O=C(CN1CCN(c2ccccc2)CC1)N1CCN(c2nnc(-c3ccc(Cl)cc3)c(-c3ccc(Cl)cc3)n2)CC1 | -40.7% (active)

From PubChem BioAssay (NCI)
